Reference: PubChem BioAssay (EPA / NIEHS)
“And” between values parts separate entries of the source, which are not always exact repeats. Equal values may be shown once. Results filed as inconclusive are left out. More than one record can exist for a structure, and the calls need not agree. The source made the active and inactive calls. The calls were made as follows, unless noted: active = hit-call score of the fitted dose curve at least 0.9, where 1 is the maximum; inconclusive = response in the unintended direction; inactive = score below 0.9.

Key:
[1] = target: Estrogen receptor (Homo sapiens) (UniProt P03372); assay: ATG_hERa_XSP2: Attagene TRANS-FACTORIAL Multi-Species (XSP2) HepG2 Assay for human Estrogen Receptor (ERa) (AID 2283827)
Method in brief: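 Trans-activation of exogenous human ERa-Gal4 chimera read in HepG2 as reporter transcript after 24 h exposure; medium included 3 nM 6-alpha-fluorotestosterone and 1.5 nM norgestrel. Quantified by RT-PCR with capillary electrophoresis, positive-direction fitting against DMSO.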

[2] = system: frog Estrogen Receptor (ER2), gene 100174814; assay: ATG_frER2_XSP2: Attagene TRANS-FACTORIAL Multi-Species (XSP2) HepG2 Assay for frog Estrogen Receptor (ER2) (AID 2283828)
Method in brief: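 Read-out: reporter transcript levels by RT-PCR with 6-FAM primer extension, HpaI digestion and capillary electrophoresis, scored as induction over DMSO control. Transfected HepG2 carrying Xenopus ER2–GAL4 chimera; compounds incubated 24 h.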

[3] = target: Peroxisome proliferator-activated receptor gamma (Homo sapiens) (UniProt P37231); assay: ATG_hPPARg_XSP2: Attagene TRANS-FACTORIAL Multi-Species (XSP2) HepG2 Assay for human Peroxisome Proliferator-activated Receptor gamma (PPARg) (AID 2283829);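 also: actives raise reporter mRNA above DMSO so AC50 reflects PPARg activation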
Method in brief: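 HepG2 cells transiently transfected with GAL4-UAS reporter units driven by chimeric NR-Gal4 proteins; androgen receptor stimulated with 3 nM 6-alpha-fluorotestosterone and 1.5 nM norgestrel. After 24 h, reporter mRNA quantified by RT-PCR and capillary electrophoresis versus DMSO.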

[4] = target: mouse Peroxisome Proliferator-activated Receptor gamma (PPARg), Pparg (gene 19016) (UniProt P37238); assay: ATG_mPPARg_XSP2: Attagene TRANS-FACTORIAL Multi-Species (XSP2) HepG2 Assay for mouse Peroxisome Proliferator-activated Receptor gamma (PPARg) (AID 2283830);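 also: hits are gains in reporter mRNA above DMSO so AC50 marks activation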
Method in brief: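 Multiplexed TRANS reporter readout: after 24 h chemical exposure of transfected HepG2 cells (with 3 nM 6-alpha-fluorotestosterone, 1.5 nM norgestrel present), RNA reverse-transcribed, amplified, 6-FAM-labelled and resolved by capillary electrophoresis; mouse PPARg-Gal4 induction scored against DMSO.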

[5] = target: Nuclear receptor subfamily 1 group I member 2 (Mus musculus) (UniProt O54915); assay: ATG_mPXR_XSP2: Attagene TRANS-FACTORIAL Multi-Species (XSP1) HepG2 Assay for mouse Pregnane X Receptor (PXR) (AID 2283831)
Method in brief: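 HepG2 cells transiently transfected with GAL4-UAS reporter units expressing chimeric NR-Gal4 proteins; 24 h compound exposure. Reporter mRNA quantified by RT-PCR and capillary electrophoresis fluorescence; gain of signal fitted against DMSO.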

[6] = target: zebrafish Thyroid Hormone Receptor alpha (TRa), thraa (gene 30670) (UniProt Q98867); assay: ATG_zfTRa_XSP2: Attagene TRANS-FACTORIAL Multi-Species (XSP1) HepG2 Assay for zebrafish Thyroid Hormone Receptor alpha (TRa) (AID 2283832);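 also: actives raise zebrafish TRa-Gal4 reporter transcript above DMSO baseline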
Method in brief: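 Multiplexed TRANS reporter format in HepG2; the medium also contained 3 nM 6-alpha-fluorotestosterone and 1.5 nM norgestrel. Reporter mRNA after 24 h read by RT-PCR and capillary electrophoresis, scored as induction over DMSO.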

[7] = system: zebrafish Peroxisome Proliferator-activated Receptor gamma (PPARg), gene 557037; assay: ATG_zfPPARg_XSP2: Attagene TRANS-FACTORIAL Multi-Species (XSP2) HepG2 Assay for zebrafish Peroxisome Proliferator-activated Receptor gamma (PPARg) (AID 2283833);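 also: reporter mRNA from a zebrafish PPARg GAL4 chimera measured by RT-PCR and capillary electrophoresis; actives increase reporter signal over DMSO so AC50 reflects activation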
Method in brief: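 HepG2 cells transiently transfected with multiplexed GAL4-UAS reporter units expressing chimeric NR-Gal4 receptors, dosed 24 h. Reporter mRNA quantified by RT-PCR, fluorescent labelling, HpaI digestion and capillary electrophoresis; gain of signal fitted against DMSO.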

[8] = system: turtle Thyroid Hormone Receptor, alpha (TRa), gene 101949057; assay: ATG_trTRa_XSP2: Attagene TRANS-FACTORIAL Multi-Species (XSP1) HepG2 Assay for turtle Thyroid Hormone Receptor, alpha (TRa) (AID 2283834);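 also: hits raise reporter mRNA over the DMSO baseline so AC50 marks activators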
Method in brief: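 HepG2 cells transiently transfected with GAL4-UAS reporter units for chimeric turtle TRa-Gal4; mRNA measured 24 h after dosing by RT-PCR and capillary electrophoresis fluorescence, gain of signal fitted against DMSO.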

[9] = ATG_M_61_XSP2: Attagene TRANS-FACTORIAL Multi-Species (XSP2) HepG2 Assay for M61 Transcription Factor (Internal Marker) (AID 2283835; active = hit-call score of the fitted dose curve at least 0.9, where 1 is the maximum; inactive = score below 0.9;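 also: active means a rise in signal above the DMSO baseline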)
Method in brief: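 Internal background marker, read as RT-PCR/capillary-electrophoresis reporter mRNA 24 h post-dose in transiently transfected HepG2 cells. Androgen receptor stimulated with 3 nM 6-alpha-fluorotestosterone plus 1.5 nM norgestrel; gain of signal versus DMSO analysed.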

[10] = target: zebrafish Thyroid Hormone Receptor beta (TRb), thrb (gene 30607) (UniProt Q9PVE4); assay: ATG_zfTRb_XSP2: Attagene TRANS-FACTORIAL Multi-Species (XSP1) HepG2 Assay for zebrafish Thyroid Hormone Receptor beta (TRb) (AID 2283836)
Method in brief: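 Multiplexed trans-activation in HepG2 cells, 24 h treatment, with reporter mRNA read by RT-PCR and capillary electrophoresis. Gain-of-signal against DMSO.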

[11] = ATG_XTT_Cytotoxicity_XSP2: Cytotoxicity Assessment in the Attagene TRANS-FACTORIAL Multi-Species (XSP2) HepG2 Assay (AID 2283837)
Method in brief: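 XTT-based cell number read-out in human HepG2 liver cells carrying transfected reporter units, measured 24 h after chemical dosing. Activity is signal loss versus DMSO baseline.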

[12] = target: human Thyroid hormone Receptor alpha (TRa), THRA (gene 7067) (UniProt P10827); assay: ATG_hTRa_XSP2: Attagene TRANS-FACTORIAL Multi-Species (XSP2) HepG2 Assay for human Thyroid hormone Receptor alpha (TRa) (AID 2283838)
Method in brief: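 Gain-of-signal in reporter mRNA, relative to DMSO, after 24 h dosing of transfected HepG2; quantitation by RT-PCR fragment analysis on capillary electrophoresis.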

[13] = target: frog Thyroid hormone Receptor alpha (TRa), thra-a (gene 397942) (UniProt P15204); assay: ATG_frTRa_XSP2: Attagene TRANS-FACTORIAL Multi-Species (XSP2) HepG2 Assay for frog Thyroid hormone Receptor alpha (TRa) (AID 2283839)
Method in brief: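 HepG2 transiently transfected with multiplexed GAL4-UAS reporters driven by frog TRa-Gal4 chimeras; 24 h chemical exposure. Reporter mRNA quantified by RT-PCR, FAM labelling, HpaI digestion and capillary electrophoresis; gain of signal versus DMSO.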

[14] = target: human Thyroid hormone Receptor beta (TRb), THRB (gene 7068) (UniProt P10828); assay: ATG_hTRb_XSP2: Attagene TRANS-FACTORIAL Multi-Species (XSP2) HepG2 Assay for human Thyroid hormone Receptor beta (TRb) (AID 2283840);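 also: actives raise reporter mRNA so potency reflects agonist-like gain of signal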
Method in brief: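 HepG2 transiently transfected with a multi-species panel including a human TRb–Gal4 chimera driving Gal4-UAS reporters; medium contained 3 nM 6-alpha-fluorotestosterone and 1.5 nM norgestrel. 24 h dosing; RT-PCR/capillary electrophoresis readout; positive-direction fit vs DMSO.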

[15] = system: Sodium/Iodide Symporter (NIS), SLC5A5 (gene 6528); assay: CPHEA_Stoker_NIS_Inhibition_RAIU: CPHEA's Radioactive Iodide Uptake (RAIU) Assay for Sodium/Iodide Symporter (NIS) Inhibition, Stoker and Laws Labs (AID 2283841)
Method in brief: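 Test chemicals, six concentrations from 0.001 to 100uM in 0.5% DMSO, were co-incubated with carrier-free 125I (final 329pM) on hNIS-HEK293T-EPA monolayers in pH 7.4 HEPES-buffered HBSS. Plates stood 2 hours at room temperature, then were washed cold and counted.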

[16] = CPHEA_Stoker_NIS_Cytotoxicity: Cytotoxicity Assessment for CPHEA's Radioactive Iodide Uptake (RAIU) Assay for Sodium/Iodide Symporter (NIS) Inhibition, Stoker and Laws Labs (AID 2283897)
Method in brief: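 Viability in hNIS-HEK293T-EPA cells is scored as a drop in luciferase-detected ATP following 2-hour room-temperature exposure (0.001–100uM; triplicate wells, three cell passages), with DMSO as negative control.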

[17] = system: frog Androgen Receptor (AR), gene 399456; assay: ATG_frAR_XSP2: Attagene TRANS-FACTORIAL Multi-Species (XSP2) HepG2 Assay for frog Androgen Receptor (AR) (AID 2283824);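 also: reporter mRNA from GAL4-UAS units driven by Xenopus AR-Gal4 chimera; actives raise reporter signal above DMSO so AC50 reflects agonist-like induction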
Method in brief: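 Reporter transcript induction, read by RT-PCR with fluorescent capillary electrophoresis, in human liver HepG2 cells carrying an exogenous Xenopus AR-Gal4 fusion and GAL4-driven reporters; chemical exposure 24 hours, activity scored upward against DMSO controls.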

[18] = system: zebrafish Androgen Receptor (AR), gene 100005148; assay: ATG_zfAR_XSP2: Attagene TRANS-FACTORIAL Multi-Species (XSP2) HepG2 Assay for zebrafish Androgen Receptor (AR) (AID 2283825);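 also: hits raise reporter mRNA above DMSO so AC50 reflects agonist-type gain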
Method in brief: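 After 24 h compound exposure in medium with 3 nM 6-alpha-fluorotestosterone plus 1.5 nM norgestrel, HepG2 cells carrying zebrafish AR–GAL4 reporter constructs were assessed for reporter mRNA gain by RT-PCR and capillary electrophoresis.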

[19] = CEETOX_H295R_11DCORT_noMTC: CeeTox H295R High-throughput Steroidogenesis Assay for 11-Deoxycortisol (11DCORT), maximum tolerated concentration (MTC) filtered results only (AID 2283911; active = hit-call score of the fitted dose curve at least 0.9, where 1 is the maximum; inactive = score below 0.9); conditions: actives raise or lower the signal
Method in brief: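 H295R cells were prestimulated 48 h with 10 uM forskolin, then exposed 48 h to chemical (0.1% DMSO final). 11-Deoxycortisol in the medium was measured by MTBE extraction and HPLC-MS/MS, with bidirectional fitting versus DMSO and no MTC filtering of concentrations.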

[20] = CEETOX_H295R_OHPREG_noMTC: CeeTox H295R High-throughput Steroidogenesis Assay for OH-Pregnenolone (OHPREG), maximum tolerated concentration (MTC) filtered results only (AID 2283912; active = hit-call score of the fitted dose curve at least 0.9, where 1 is the maximum; inactive = score below 0.9); conditions: actives raise or lower the signal
Method in brief: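 Medium 17alpha-hydroxypregnenolone quantified by reverse-phase HPLC-MS/MS after 48 h chemical exposure of forskolin-prestimulated (10 uM, 48 h) H295R, 0.1% DMSO final. Fitting bidirectional relative to DMSO; no maximum-tolerated-concentration filtering applied.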

Measured: AC50

Chain of human Thyroid hormone Receptor beta (TRb), THRB (gene 7068) (P10828 whole entry, looked up, the tested form may be a part): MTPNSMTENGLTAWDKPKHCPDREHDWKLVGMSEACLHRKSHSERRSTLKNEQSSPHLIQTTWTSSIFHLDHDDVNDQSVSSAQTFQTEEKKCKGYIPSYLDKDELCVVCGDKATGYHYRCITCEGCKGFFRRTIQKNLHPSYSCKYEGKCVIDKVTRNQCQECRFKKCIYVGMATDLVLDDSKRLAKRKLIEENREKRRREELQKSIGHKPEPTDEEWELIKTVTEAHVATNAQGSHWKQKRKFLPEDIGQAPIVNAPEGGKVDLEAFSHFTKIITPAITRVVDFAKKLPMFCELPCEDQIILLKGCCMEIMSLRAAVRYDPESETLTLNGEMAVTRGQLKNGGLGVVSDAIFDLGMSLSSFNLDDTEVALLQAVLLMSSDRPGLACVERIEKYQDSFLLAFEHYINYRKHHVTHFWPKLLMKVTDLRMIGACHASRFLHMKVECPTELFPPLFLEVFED
Chain of zebrafish Thyroid Hormone Receptor beta (TRb), thrb (gene 30607) (Q9PVE4 whole entry, looked up): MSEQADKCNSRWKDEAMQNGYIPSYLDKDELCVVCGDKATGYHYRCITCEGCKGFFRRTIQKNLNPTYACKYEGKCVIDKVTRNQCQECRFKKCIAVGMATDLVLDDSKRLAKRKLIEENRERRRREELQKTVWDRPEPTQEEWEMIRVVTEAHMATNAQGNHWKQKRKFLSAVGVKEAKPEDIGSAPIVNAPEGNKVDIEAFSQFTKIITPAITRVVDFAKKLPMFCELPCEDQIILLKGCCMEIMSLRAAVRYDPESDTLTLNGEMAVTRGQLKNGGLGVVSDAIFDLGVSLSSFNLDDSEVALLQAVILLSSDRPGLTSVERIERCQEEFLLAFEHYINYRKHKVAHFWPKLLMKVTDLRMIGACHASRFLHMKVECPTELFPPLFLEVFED
Chain of Estrogen receptor (Homo sapiens) (P03372 whole entry, looked up, the tested form may be a part): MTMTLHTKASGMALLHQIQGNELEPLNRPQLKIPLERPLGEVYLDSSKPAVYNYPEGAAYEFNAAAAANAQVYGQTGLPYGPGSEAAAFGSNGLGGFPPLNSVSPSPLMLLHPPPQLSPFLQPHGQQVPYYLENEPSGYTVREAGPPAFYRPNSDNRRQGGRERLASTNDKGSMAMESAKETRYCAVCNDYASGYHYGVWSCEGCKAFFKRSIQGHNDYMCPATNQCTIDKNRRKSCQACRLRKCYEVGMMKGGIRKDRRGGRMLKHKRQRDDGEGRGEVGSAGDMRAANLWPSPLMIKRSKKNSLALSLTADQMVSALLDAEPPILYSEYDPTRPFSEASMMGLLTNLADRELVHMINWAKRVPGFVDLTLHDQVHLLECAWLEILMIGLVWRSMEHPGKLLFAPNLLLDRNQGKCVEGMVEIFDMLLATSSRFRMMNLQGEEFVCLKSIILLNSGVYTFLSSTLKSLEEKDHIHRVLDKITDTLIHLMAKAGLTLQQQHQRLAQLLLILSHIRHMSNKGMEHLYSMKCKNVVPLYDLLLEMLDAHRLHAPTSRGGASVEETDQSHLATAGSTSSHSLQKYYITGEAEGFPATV
Chain of frog Thyroid hormone Receptor alpha (TRa), thra-a (gene 397942) (P15204 whole entry, looked up, the tested form may be a part): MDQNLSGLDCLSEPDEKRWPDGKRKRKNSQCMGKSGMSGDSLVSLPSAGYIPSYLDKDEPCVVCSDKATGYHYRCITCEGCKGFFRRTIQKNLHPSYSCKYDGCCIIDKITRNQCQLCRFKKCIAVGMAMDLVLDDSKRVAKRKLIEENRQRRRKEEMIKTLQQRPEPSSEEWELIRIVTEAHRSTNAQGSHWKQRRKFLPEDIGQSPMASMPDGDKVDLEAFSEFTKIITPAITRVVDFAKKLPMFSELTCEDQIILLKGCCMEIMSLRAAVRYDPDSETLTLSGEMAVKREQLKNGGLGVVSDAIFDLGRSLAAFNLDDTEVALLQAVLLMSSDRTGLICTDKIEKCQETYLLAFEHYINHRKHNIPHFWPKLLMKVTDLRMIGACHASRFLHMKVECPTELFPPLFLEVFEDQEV
Chain of human Thyroid hormone Receptor alpha (TRa), THRA (gene 7067) (P10827 whole entry, looked up, the tested form may be a part): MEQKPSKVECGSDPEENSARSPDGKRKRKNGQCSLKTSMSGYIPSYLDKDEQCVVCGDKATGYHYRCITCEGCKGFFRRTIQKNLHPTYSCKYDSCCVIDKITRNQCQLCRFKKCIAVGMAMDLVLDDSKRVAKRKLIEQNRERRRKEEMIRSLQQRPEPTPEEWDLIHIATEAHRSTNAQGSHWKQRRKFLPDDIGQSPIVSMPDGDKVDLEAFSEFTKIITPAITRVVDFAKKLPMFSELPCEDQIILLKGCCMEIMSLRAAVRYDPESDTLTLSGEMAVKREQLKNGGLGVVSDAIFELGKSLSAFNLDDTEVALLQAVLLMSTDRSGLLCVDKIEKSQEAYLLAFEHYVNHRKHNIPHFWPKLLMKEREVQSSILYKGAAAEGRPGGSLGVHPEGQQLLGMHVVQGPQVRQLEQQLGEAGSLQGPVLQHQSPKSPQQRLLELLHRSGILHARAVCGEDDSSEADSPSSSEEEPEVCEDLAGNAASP
Chain of mouse Peroxisome Proliferator-activated Receptor gamma (PPARg), Pparg (gene 19016) (P37238 whole entry, looked up, the tested form may be a part): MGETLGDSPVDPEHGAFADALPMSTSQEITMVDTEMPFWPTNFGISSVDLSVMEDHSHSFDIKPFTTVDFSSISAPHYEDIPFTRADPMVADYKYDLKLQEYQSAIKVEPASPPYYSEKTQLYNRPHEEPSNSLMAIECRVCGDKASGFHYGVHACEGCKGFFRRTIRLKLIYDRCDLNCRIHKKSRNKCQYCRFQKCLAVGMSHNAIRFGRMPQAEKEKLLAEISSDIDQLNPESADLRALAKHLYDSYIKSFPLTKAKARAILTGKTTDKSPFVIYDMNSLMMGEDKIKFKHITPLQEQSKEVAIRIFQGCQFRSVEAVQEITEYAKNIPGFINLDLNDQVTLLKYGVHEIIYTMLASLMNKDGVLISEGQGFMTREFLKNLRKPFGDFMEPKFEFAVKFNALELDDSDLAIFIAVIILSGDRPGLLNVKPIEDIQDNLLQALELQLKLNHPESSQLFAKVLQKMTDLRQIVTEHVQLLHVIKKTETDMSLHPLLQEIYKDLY
Chain of zebrafish Thyroid Hormone Receptor alpha (TRa), thraa (gene 30670) (Q98867 whole entry, looked up, the tested form may be a part): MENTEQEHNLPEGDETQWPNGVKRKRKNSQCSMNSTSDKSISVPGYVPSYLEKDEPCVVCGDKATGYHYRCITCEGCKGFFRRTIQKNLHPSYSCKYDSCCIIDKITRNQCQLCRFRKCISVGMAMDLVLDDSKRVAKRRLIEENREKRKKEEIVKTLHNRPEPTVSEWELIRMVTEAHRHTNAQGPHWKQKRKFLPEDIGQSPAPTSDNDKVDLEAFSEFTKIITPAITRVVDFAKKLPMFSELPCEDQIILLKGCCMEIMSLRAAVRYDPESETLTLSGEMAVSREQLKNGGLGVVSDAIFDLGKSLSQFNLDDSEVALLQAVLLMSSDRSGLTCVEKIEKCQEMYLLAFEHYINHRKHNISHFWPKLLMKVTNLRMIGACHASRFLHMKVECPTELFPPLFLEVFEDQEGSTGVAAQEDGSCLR
Chain of Peroxisome proliferator-activated receptor gamma (Homo sapiens) (P37231 whole entry, looked up, the tested form may be a part): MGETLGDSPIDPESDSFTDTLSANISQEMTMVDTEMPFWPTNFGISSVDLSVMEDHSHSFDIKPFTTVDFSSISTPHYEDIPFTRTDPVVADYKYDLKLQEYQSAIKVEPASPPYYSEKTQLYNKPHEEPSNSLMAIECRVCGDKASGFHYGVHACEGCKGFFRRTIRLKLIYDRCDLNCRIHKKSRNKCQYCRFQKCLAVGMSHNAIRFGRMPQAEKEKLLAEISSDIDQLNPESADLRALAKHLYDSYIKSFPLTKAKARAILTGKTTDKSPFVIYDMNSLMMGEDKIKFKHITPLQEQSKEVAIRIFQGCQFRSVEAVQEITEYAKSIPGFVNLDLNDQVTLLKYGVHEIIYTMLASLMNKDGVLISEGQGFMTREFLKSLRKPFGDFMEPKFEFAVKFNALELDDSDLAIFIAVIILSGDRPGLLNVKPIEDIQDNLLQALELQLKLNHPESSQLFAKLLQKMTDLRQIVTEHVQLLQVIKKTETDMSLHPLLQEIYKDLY
Chain of Nuclear receptor subfamily 1 group I member 2 (Mus musculus) (O54915 whole entry, looked up, the tested form may be a part): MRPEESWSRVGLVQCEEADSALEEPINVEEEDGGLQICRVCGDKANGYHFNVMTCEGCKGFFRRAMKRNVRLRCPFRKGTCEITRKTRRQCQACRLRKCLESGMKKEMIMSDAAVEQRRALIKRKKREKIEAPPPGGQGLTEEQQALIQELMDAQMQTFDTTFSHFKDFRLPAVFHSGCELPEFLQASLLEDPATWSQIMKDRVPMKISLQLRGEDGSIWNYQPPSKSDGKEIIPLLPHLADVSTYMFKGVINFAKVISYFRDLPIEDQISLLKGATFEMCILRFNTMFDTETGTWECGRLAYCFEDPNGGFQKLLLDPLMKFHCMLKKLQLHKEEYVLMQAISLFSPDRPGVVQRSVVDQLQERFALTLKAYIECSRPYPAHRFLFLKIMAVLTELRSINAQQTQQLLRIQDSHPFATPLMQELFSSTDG

COc1ccc(C(=O)c2ccccc2)c(O)c1
active: [1] 6.54 µM and 26.4 µM | [2] 7.66 µM and 2.39 µM | [3] 74.1 µM and 41.1 µM | [4] 78.9 µM and 63.2 µM | [5] 26.7 µM
inactive: [6] | [7] | [8] | [9] | [10] | [11] | [12] | [13] | [14] | [15] | [16]

C=C1C[C@H]2[C@@H]3C=C(C)C4=CC(=O)CC[C@]4(C)[C@H]3CC[C@]2(C)[C@@]1(OC(C)=O)C(C)=O
active: [5] 931 nM and 619 nM
inactive: [3] | [4] | [6] | [7] | [8] | [11] | [12] | [13] | [14] | [15] | [16]

Oc1ccccc1Cc1ccccc1O
active: [1] 26.9 µM and 8.47 µM | [2] 27 µM and 10.5 µM | [3] 43.4 µM and 30.3 µM | [4] 58.3 µM and 34.4 µM | [5] 26.3 µM
inactive: [5] | [6] | [7] | [8] | [9] | [10] | [11] | [12] | [13] | [14]

C/C=C/C=C/CCCCCCCO
inactive: [15] | [16]

CCCCCCCCCCCCCCCCCCOS(=O)(=O)O
inactive: [15] | [16]

CC(CCC(=O)O)(c1ccc(O)cc1)c1ccc(O)cc1
inactive: [17] | [18] | [2] | [3] | [4] | [5] | [6] | [7] | [8] | [9] | [10] | [11] | [12] | [13] | [14]
active: [1] 17.4 µM and 2.94 µM | [2] 27.5 µM | [5] 100 µM

COc1ccc(-c2coc3cc(O)cc(O)c3c2=O)cc1
active: [1] 931 nM and 276 nM | [2] 501 nM and 6.78 nM | [5] 2.51 µM | [15] 9.92 µM
inactive: [17] | [3] | [4] | [5] | [6] | [7] | [8] | [9] | [10] | [11] | [12] | [13] | [14] | [16]

O=C(Nc1ccccc1)c1cc(Cl)ccc1O
inactive: [16]
active: [15] 0.851 µM

CCCCC1C(=O)N(c2ccccc2)N(c2ccccc2)C1=O
inactive: [19] | [20]

CCCCCCCCCC[N+](C)(CCCCCCCCCC)CCC[Si](OC)(OC)OC
inactive: [15] | [16]
